# Reference: article PMC4336329 (PLoS ONE, 2015)
# Out of some 310,000 compounds screened, about 14,000 (4.5%) showed an effect of 50% or more. The effect is printed as a negative number. This is one part of a sample in which strong results are shown more often than they occur.
# Target: human ether-à-go-go-related gene (hERG) potassium channel (human, UniProt Q12809)
# Assay: primary screen, population patch clamp on CHO cells stably expressing hERG; higher = less effect of the substance
# 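Also: peak tail current of the secondary pulse compared with the same well before compound.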
# human ether-à-go-go-related gene (hERG) potassium channel, sequence (Q12809 whole entry, looked up): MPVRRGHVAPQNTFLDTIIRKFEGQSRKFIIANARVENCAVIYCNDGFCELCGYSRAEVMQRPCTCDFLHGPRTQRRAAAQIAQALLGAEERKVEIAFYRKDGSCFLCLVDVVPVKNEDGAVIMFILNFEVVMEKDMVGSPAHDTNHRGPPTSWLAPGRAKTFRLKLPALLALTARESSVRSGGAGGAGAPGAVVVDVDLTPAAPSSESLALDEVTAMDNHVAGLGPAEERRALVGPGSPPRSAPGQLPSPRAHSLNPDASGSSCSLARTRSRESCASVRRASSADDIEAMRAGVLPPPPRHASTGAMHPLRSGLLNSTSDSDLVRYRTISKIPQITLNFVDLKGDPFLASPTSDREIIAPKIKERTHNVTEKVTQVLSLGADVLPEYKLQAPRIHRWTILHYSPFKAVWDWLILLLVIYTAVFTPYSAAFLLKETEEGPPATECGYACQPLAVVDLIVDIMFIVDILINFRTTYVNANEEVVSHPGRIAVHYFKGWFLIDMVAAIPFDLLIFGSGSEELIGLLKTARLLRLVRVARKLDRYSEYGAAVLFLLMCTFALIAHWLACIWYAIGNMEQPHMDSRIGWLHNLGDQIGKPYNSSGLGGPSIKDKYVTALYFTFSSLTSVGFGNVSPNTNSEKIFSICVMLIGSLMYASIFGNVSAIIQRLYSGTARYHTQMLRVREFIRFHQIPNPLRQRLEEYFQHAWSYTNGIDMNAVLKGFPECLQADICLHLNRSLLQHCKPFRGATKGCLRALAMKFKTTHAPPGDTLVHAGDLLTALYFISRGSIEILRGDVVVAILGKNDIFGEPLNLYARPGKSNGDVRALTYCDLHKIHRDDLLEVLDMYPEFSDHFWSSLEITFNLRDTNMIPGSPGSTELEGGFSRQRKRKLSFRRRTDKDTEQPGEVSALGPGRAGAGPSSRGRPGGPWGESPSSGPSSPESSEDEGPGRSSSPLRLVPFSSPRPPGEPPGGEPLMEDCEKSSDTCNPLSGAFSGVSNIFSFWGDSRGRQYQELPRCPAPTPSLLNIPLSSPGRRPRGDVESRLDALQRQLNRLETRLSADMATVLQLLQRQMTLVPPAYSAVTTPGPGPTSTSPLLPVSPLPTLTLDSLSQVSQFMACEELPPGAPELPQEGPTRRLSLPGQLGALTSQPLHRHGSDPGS
row,Compound,"hERG current change (%, negative = inhibition) at 10uM [%]"
1,COc1ccc(C)cc1NC(=O)C(OC(=O)Cn1cnc2c1c(=O)n(C)c(=O)n2C)c1ccccc1 (stereo not shown),-7.98
2,CCNC(=O)NC(=O)C(C)OC(=O)Cc1coc2cc3c(cc12)CCC3 (stereo not shown),26.6
3,Cc1cc(OC(=O)c2cccc(Cl)c2)c([N+](=O)[O-])c(=O)[nH]1,19.9
4,CCc1nn(CC(=O)NCCCN2CCOCC2)c(=O)c2cc3sccc3n12,16.2
5,CCCC(=O)N1CCN(Cc2nc3cc([N+](=O)[O-])ccc3n2C)CC1,-36.8
6,CN1CCN(C2Cc3ccccc3Sc3cc(C(F)(F)F)ccc32)CC1.O=C(O)/C=C\C(=O)O (stereo not shown),-70.2
7,COc1ccc(-c2cc(N3C(=O)Nc4ccccc4N3O)n[nH]2)cc1OC,3.84
8,Cc1cc(NC(=O)c2cnn3cccnc23)n(-c2ccccc2)n1,-61.8
9,O=C(c1ccc(Cl)c(S(=O)(=O)N2CCCCC2)c1)N1CCN(Cc2ccccc2)CC1,-59.1
10,CC(C)(C)c1ccc(OCCCN2CCCC2)cc1,-56.4
11,COc1cccc(-c2cc(C(=O)N3CCN(Cc4ccccc4)CC3)no2)c1,-15.7
12,CS(=O)(=O)Nc1ccc(C(=O)Nc2ccccc2-c2ccccc2)cc1,-65.9
13,Cc1ccc(S(=O)(=O)N2CCOCC2)cc1NC(=O)CSc1nnc(C2CC2)n1C1CC1,-7.36
14,CC[C@@H]1CN(C)[C@H]2Cc3c([nH]c4ccccc34)C(=O)C[C@@H]1[C@@H]2C(=O)OC,11.8
15,COc1ccc(C)cc1NC(=S)N1CC(C)OC(C)C1 (stereo not shown),-11.5
16,N#Cc1ccccc1NC(=O)CSc1nnc(-c2ccccc2)n1-c1ccccc1,2.09
17,O=c1c(Cl)c(NCC2CCCO2)cnn1C12CC3CC(CC(C3)C1)C2 (stereo not shown),-29.3
18,CC(Sc1nnc(COc2ccc(Cl)cc2)n1Cc1ccco1)C(=O)N1CCNC1=O (stereo not shown),-55.9
19,CC(C)(C)C(=O)NC(Nc1cccc2cccnc12)C(Cl)(Cl)Cl (stereo not shown),-1.6
20,O=C(CCCCCBr)N1CCC(CC2CC(c3ccc(Cl)cc3)=NO2)(C(=O)NCC2CCCCC2)CC1 (stereo not shown),-74.6
21,Cc1c(S(=O)(=O)NCCc2ccccc2)c(=O)n(C)c(=O)n1C,-1.25
22,COc1ccccc1CN1CCC(CNS(=O)(=O)c2cc(-c3cc(C)no3)ccc2C)CC1,-61.3
23,CCOc1ccc2c(C)nc(NC3=NC(C)(C)C=C(C)N3)nc2c1,-45
24,O=C(CCNC(=O)c1ccccc1Cl)Nc1cc(S(=O)(=O)N2CCOCC2)ccc1N1CCCC1,-8.58

row,Compound,"hERG current change (%, negative = inhibition) at 10uM [%]"
1,O=C(CN(Cc1ccccc1)C(=O)CCC(=O)Nc1ccccn1)NCCc1ccccc1,-52.4
2,COc1ccc(N2CCN(CC(=O)Nc3ccccc3SC)CC2)cc1,-5.77
3,CCOCc1[nH]c(=S)[nH]c(=O)c1Cc1ccc(OC(C)C)cc1,-58.8
4,Cc1nnc(NC(=O)CCSc2ccccc2)s1,1.73
5,Cc1cc(C)cc(OCCNC(=O)CCc2ccccc2)c1,4.83
6,CCOC(=O)c1c(NC(=O)CSc2nc3ccccc3[nH]2)sc2c1CC(C)(C)NC2(C)C,-45.2
7,CCCNC(=O)c1ccc2c(c1)ncn2-c1cc(C)cc(C)c1,-55.1
8,OCCCn1c(C2CCCN2c2nc(-c3ccc(F)cc3)cs2)nc2cc(C(F)(F)F)ccc21 (stereo not shown),-21
9,O=C(Nc1ccc(F)c(F)c1)c1cccnc1,0.898
10,Cc1nnc(C)n1/N=C/c1ccc(-c2ccccc2Cl)o1,-11.3
11,CCOP(=O)(OCC)C(Nc1cccc([N+](=O)[O-])c1)c1ccccc1 (stereo not shown),-18.4
12,Cc1cc(NC(=O)CCN2CCC(C(N)=O)CC2)ccc1Br,-26.7
13,CC(C)c1cc(=O)n2[nH]c(SCc3ccccc3Cl)nc2n1,23.7
14,CC(C(=O)Nc1nccs1)N1C(=O)c2ccccc2S1(=O)=O (stereo not shown),11.5
15,CC(C)C1Nc2ccc(S(N)(=O)=O)cc2C2C=CCC21 (stereo not shown),5.89
16,N#Cc1ccc(C(=O)Nc2nc3ccccc3[nH]2)cc1,19
17,COc1ccc(C2/C=C\CN(C(=O)c3ccccc3)[C@H](Cc3ccccc3)C(=O)N2Cc2ccc(F)cc2)cc1 (stereo partly shown),17
18,COC(=O)/C(=N\OCc1ccc(C#N)cc1)c1c(C)nn(C)c1C,-29.3
19,CCOc1ccc(-n2c(C)nc3cc(C(=O)NCC4CCCO4)ccc32)cc1 (stereo not shown),-15.2
20,Cc1ccc(-c2csc(NC(=O)CSc3nc(C)cc(=O)[nH]3)n2)cc1,1.07
21,O=C(CCc1nc2ccccc2c(=O)[nH]1)N1CCN(S(=O)(=O)c2ccccc2Br)CC1,-51.3
22,Cc1nccnc1Sc1ccccc1,22.4
23,COc1ccccc1N1CCN(CCCOc2ccc(F)cc2)CC1,-71.8
24,CCOC(=O)CC(NC(=O)c1cc2cccc(OC)c2oc1=O)c1ccc(OC)cc1 (stereo not shown),-5.76

row,Compound,"hERG current change (%, negative = inhibition) at 10uM [%]"
1,Cc1ccc2c(c1)N(C(=O)CCC(=O)NCCN1CCOCC1)CCO2,-5.63
2,Cc1cccc(NC(=O)CSc2nc3ccccc3nc2N2CCCCC2)c1,-36.5
3,O=C(CN1CCN(S(=O)(=O)c2cc(Cl)ccc2Cl)CC1)Nc1ccc2c(c1)OCCO2,-23.2
4,COc1ccc2cc(C(C)=O)c(=O)oc2c1,-11.4
5,COC(=O)C(C)n1cnc2c(nnn2-c2ccc(C)cc2)c1=O (stereo not shown),-10.6
6,CCOc1c2ccc(C(=O)NCc3ccc4c(c3)OCO4)cc2nn1C,17.6
7,CC(=O)N1CCN(c2ccc(NC(=O)c3cccc(C)c3)cc2)CC1,18.5
8,CCNC(=S)N(CCc1ccccc1C)Cc1cc2cc(OC)c(OC)cc2[nH]c1=O,-22.3
9,CC(C)C[NH+]=c1cc(-c2ccccc2)oc2ccc(Cl)cc12.F[B-](F)(F)F,-87.4
10,Cc1cc(C)cc(N2C(=O)CC(N3CCOCC3)C2=O)c1 (stereo not shown),14.9
11,Cc1oc(-c2ccc(C(F)(F)F)cc2)nc1CN(Cc1ccccn1)C[C@@H]1CCC(=O)N1,-38.2
12,Cc1ccc(N2CC(C(=O)OCC(=O)c3c(N)n(CC(C)C)c(=O)n(C)c3=O)CC2=O)cc1 (stereo not shown),-3.07
13,O=C(c1cc(-c2ccccc2)nc2ccccc12)N1N=C(C(F)F)CC1(O)C(F)F (stereo not shown),-13.2
14,COc1cc(-c2nc(CN3CCN(CC(C)C)C(=O)[C@@H]3C)c(C)o2)ccc1F,-14.2
15,CCOP(=O)(OCC)c1cc(C)c(O)c(C(C)(C)C)c1,-3.41
16,CCN(CCCCCCN)c1ccc2c(=O)[nH][nH]c(=O)c2c1,6.75
17,O=C(OCc1nc2ccsc2c(=O)[nH]1)c1ccccc1,0.869
18,CCOc1ccc(C(=O)Nc2cccc3nsnc23)cc1[N+](=O)[O-],5.23
19,Cc1ccc2nc(N3CCN(C)CC3)c(C=O)c(=O)n2c1,5.3
20,Cc1ccc(C)c(OCCCN2CCCC2)c1.O=C(O)C(=O)O,-54.9
21,CC(=O)c1cnc2cc(-c3ccc(C)cc3)nn2c1C,-4.26
22,Cc1ccc2nc(Nc3ccc(C)c(C)c3)c3nncn3c2c1,14.5
23,COc1ccc(NC(=O)c2cc([N+](=O)[O-])ccc2NC(=O)CNC2CCCCC2C)c(OC)c1 (stereo not shown),-76.3
24,c1ccc(CNc2ncnc3sccc23)cc1,9.9

row,Compound,"hERG current change (%, negative = inhibition) at 10uM [%]"
1,CCOC(=O)c1[nH]ncc1CN1CCCC(C(=O)c2cc(Cl)ccc2OC)C1 (stereo not shown),-71.1
2,CC1(CCc2ccccc2)NC(=O)N(CC(=O)N2CC(=O)Nc3ccccc32)C1=O (stereo not shown),7.19
3,Cc1nn(C)c(=O)n1N(C)c1ncc(C(F)(F)F)cc1Cl,23.8
4,Cc1ccc(-c2nc(CS(=O)CC(=O)NC3CCCC3)c(C)o2)cc1 (stereo not shown),-13.3
5,O=C(CCc1nc2ccccc2c(=O)[nH]1)NNC(=O)COc1cccc(F)c1,-1.88
6,CCOC(=O)CN1C(=O)C(O)=C(C(C)=O)C1c1ccccc1 (stereo not shown),11.3
7,CC(=O)Oc1ccc2c(=O)c(-c3ccccc3)c(C)oc2c1,16.2
8,COc1cccc(CN2CCN(C(=O)c3ccc(-c4ccccc4)cc3)CC2)c1,-38.3
9,CCc1cc(C(=O)N2CCN(c3ccccc3OC)CC2)sc1C,-15
10,Cl.O=C(c1ccc(Cn2ccc([N+](=O)[O-])n2)cc1)N1CCN(Cc2ccccc2)CC1,-56.1
11,C=CCNC(=O)/C(=C/c1cn(-c2ccccc2)nc1-c1cccc([N+](=O)[O-])c1)NC(=O)c1ccccc1,-3.58
12,CCOC(=O)C1(CC2CC2)CCN(Cc2cn(C)c3ccccc23)CC1,-31
13,CCCn1cc(CN2CCCC(C(=O)c3ccc4c(c3)OCO4)C2)c(C)n1 (stereo not shown),-55.4
14,COC(=O)[C@]1(C)N[C@H](c2ccc(SC3CCCCC3)c(OC)c2)[C@@H]2C(=O)N(C)C(=O)[C@@H]21.O=C(O)C(F)(F)F,-16.6
15,CCOc1ccc(CN(C)CC(=O)Nc2ccc3c(c2)CCC3)cc1OC,-39
16,COCCNC(=S)N1CCC(C(=O)c2ccc3c(c2)OCCO3)CC1,32.7
17,Nc1cc(=O)[nH]c(N2CCN(c3ccccc3)CC2)n1,24.2
18,COc1ccc(CCNC(=O)c2cc(-c3ccco3)nc3ccccc23)cc1,2.98
19,O=C(c1cccs1)N1CCN(c2ccccc2)CC1,-0.00412
20,Cc1ccn(CCC(=O)NC2CC(C)(C)Cc3c2cnn3-c2ccccc2C)n1 (stereo not shown),-25.6
21,CC1(C)[C@H]2CC=C(CN3CCC(N4CCC(C(=O)N5CCCC5)CC4)CC3)[C@@H]1C2,-25.1
22,CCN(C(=O)COC(=O)CCC(=O)c1cccs1)c1c(N)n(Cc2ccccc2)c(=O)[nH]c1=O,-4.97
